Experiment [1] in a line: antimalarial activity against Dd2 strain (AID 2302;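 active = growth inhibition above 50% at the single 2 µM test dose, taken to imply half-maximal potency below 2 µM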;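 also: 0% = DMSO untreated growth and 100% = chloroquine plus artemisinin killed control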). Particulars: P. falciparum Dd2 in RBCs, LDH growth readout, 72 h; at 2 µM; hits give high values.
The nature of experiment [2]: HepG2 cytotoxicity, primary screen, cytotoxicity control for P. falciparum antimalarial project, cell-based, ATP luminescence (AID 2303;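 active = inhibition above 50%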;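 also: 0% = DMSO wells and 100% = digitonin-killed cells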). Particulars: HepG2 viability, 24-48 h, at 10 µM, hits give high values.
Experiment [3] addresses L-lactate dehydrogenase (Plasmodium falciparum (isolate CDC / Honduras)) (UniProt Q27743). The experiment in a line: PfLDH activity inhibition – cell lysate, 3D7 strain, counter-screen for P. falciparum growth inhibition project (AID 2304).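 Also: 0% = vehicle and 100% = reference inhibitor.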 Particulars: P. falciparum 3D7 crude extract, LDH APAD/NBT absorbance; at 2 µM; hits give high values. For orientation: The purpose of a counterscreen is to sort out artefacts and off-target activity.

Experiment [4] is described as follows: inhibition of 3D7 malaria parasite growth – strain 3D7 (AID 2306).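 Also: 0% = DMSO wells and 100% = chloroquine plus artemisinin control wells.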 The settings on record: P. falciparum 3D7 erythrocytic growth, LDH absorbance, 72 h; at 2 µM; hits give high values.
Experiment [5] deals with Calcium-dependent protein kinase 1 (Plasmodium falciparum (isolate 3D7)) (UniProt P62344). Put plainly: PfCDPK1 kinase inhibitors, biochemical, TCAMS library (AID 1159585; cut-off not given, nearly all actives have IC50 up to about 0.98 µM;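 also: inhibitors leave more ATP so luminescence rises with inhibition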). Particulars: recombinant PfCDPK1, Kinase-Glo ATP depletion luminescence. A general note: Kinase-Glo reads ATP consumption through a luciferase reaction.
Experiment [6] addresses Plasmodium falciparum protein kinase 6 (PK6, PF3D7_1337100) (UniProt Q8IDW1). The experiment in a line: PfPK6 kinase inhibitors, biochemical, TCAMS library (AID 1159586). The settings on record: recombinant PfPK6, Kinase-Glo ATP depletion luminescence.
The target in experiment [7] is Protein kinase 7 (PK7), Plasmodium falciparum 3D7 (PF3D7_0213400) (UniProt Q7YTF7). Put plainly: inhibition of Plasmodium PK7 catalytic activity – biochemical, TCAMS antimalarial set, Kinase-Glo luminescence (AID 1159587). Particulars: recombinant PfPK7, Kinase-Glo ATP depletion luminescence.
For experiment [8], the target named is Calcium-dependent protein kinase 4 (Plasmodium falciparum (isolate 3D7)) (UniProt Q8IBS5). The experiment in a line: PfCDPK4 kinase inhibitors, biochemical, TCAMS library (AID 1159588; cut-off not given, nearly all actives have IC50 up to about 0.91 µM). The settings on record: recombinant PfCDPK4, Kinase-Glo ATP depletion luminescence.

The source of these data is PubChem BioAssay.

As a reminder, the inhibition is the drop in the measured response relative to a control, in per cent.

Molecules are shown by their SMILES. Values without a mark were called inactive. For some of these results: Results with a measured potency or affinity are listed apart. Active and inactive are the calls of the source. Unless noted, no rule for the calls is given here.

Sequence of L-lactate dehydrogenase (Plasmodium falciparum (isolate CDC / Honduras)) (Q27743 whole entry, looked up): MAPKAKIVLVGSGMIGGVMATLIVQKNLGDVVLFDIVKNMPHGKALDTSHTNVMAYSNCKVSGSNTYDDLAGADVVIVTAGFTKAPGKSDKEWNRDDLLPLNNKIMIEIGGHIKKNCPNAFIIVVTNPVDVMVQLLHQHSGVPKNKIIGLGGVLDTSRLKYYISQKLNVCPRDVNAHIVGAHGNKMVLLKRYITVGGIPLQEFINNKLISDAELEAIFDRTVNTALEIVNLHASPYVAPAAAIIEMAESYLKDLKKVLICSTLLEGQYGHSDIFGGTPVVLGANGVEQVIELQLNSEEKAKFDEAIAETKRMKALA
Sequence of Calcium-dependent protein kinase 1 (Plasmodium falciparum (isolate 3D7)) (P62344 whole entry, looked up): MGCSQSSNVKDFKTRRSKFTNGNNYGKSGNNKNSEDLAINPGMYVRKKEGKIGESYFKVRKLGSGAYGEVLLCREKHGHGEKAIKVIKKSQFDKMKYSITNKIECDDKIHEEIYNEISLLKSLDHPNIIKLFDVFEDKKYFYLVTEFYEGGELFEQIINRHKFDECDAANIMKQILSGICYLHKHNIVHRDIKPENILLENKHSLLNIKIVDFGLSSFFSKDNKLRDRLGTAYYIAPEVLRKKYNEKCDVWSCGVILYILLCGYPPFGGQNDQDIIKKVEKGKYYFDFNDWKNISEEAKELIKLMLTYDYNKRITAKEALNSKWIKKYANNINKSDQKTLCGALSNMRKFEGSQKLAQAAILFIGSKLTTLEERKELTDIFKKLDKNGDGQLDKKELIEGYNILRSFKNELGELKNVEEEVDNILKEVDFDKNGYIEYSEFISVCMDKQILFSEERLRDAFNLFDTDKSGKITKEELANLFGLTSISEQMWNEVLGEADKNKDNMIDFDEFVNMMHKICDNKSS
Sequence of Protein kinase 7 (PK7), Plasmodium falciparum 3D7 (PF3D7_0213400) (Q7YTF7 1-343): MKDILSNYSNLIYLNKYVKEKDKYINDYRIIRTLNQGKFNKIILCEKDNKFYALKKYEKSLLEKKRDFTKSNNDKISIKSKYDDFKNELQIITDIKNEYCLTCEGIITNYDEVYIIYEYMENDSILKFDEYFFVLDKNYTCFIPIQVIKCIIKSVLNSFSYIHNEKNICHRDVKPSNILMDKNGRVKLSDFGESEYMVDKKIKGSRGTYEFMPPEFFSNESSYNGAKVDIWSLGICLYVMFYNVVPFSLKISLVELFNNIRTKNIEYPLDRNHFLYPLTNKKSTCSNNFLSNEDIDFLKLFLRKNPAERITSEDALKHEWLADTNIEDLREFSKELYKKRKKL
Sequence of Plasmodium falciparum protein kinase 6 (PK6, PF3D7_1337100) (Q8IDW1 1-305): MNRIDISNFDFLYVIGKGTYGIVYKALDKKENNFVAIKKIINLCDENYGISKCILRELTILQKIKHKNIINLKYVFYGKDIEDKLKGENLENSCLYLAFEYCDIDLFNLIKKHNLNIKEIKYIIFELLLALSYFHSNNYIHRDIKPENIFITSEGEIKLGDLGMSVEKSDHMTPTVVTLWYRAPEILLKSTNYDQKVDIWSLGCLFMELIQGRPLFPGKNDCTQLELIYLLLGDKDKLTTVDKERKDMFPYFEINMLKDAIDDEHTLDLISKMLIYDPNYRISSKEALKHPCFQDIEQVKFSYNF
Sequence of Calcium-dependent protein kinase 4 (Plasmodium falciparum (isolate 3D7)) (Q8IBS5 whole entry, looked up): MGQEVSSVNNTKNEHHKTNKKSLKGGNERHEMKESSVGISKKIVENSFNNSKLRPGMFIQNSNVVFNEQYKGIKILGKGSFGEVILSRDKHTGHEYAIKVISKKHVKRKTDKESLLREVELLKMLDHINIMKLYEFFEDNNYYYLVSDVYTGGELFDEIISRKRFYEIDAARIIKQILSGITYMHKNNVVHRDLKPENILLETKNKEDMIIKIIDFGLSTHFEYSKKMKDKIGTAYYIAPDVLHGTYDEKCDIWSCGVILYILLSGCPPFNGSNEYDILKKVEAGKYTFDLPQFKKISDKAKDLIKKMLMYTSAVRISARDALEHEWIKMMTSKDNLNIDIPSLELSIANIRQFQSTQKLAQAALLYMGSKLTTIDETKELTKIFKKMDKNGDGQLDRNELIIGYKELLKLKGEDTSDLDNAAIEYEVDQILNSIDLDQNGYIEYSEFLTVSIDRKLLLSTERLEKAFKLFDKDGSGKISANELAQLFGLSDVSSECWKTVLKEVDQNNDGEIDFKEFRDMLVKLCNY

In the case of `O=C(c1cc(-c2cccs2)[nH]n1)N1CCN(S(=O)(=O)c2ccc(Cl)cc2)CC1`, the growth inhibition in experiment [1] is 95% (active); in experiment [4], 96% (active). Moreover, the inhibition is -1% in experiment [2] and 3% in experiment [3]. The result in experiment [5], in experiment [6], in experiment [7] and in experiment [8] was inactive.

Turning to `OCCN1CCN(Cc2ccc(-c3cccc(-c4nc5ccccc5[nH]4)c3)cc2)CC1`, the growth inhibition in experiment [1] was 16%; in experiment [4] it was 96% (active). The values for the inhibition in experiment [2] and in experiment [3] were 32% and 6%, respectively. In addition, the result in experiment [5], in experiment [6], in experiment [7] and in experiment [8] was inactive.

Consider `O=C(NC1CCN(Cc2ccccc2)CC1)c1ccc(-c2nc3cc4ccccc4cc3[nH]2)s1`, for which the growth inhibition was 25% in experiment [1] and 99% (active) in experiment [4]. Besides, the results for the inhibition in experiment [2] and in experiment [3] were 13% and -1%, respectively. Further, the result in experiment [5], in experiment [6], in experiment [7] and in experiment [8] was inactive.

With `CCCCCCCCS(=O)(=O)NCCCC1CCN(CCCCCNC(=O)C=Cc2ccc(Cl)c(Cl)c2)CC1`, the growth inhibition in experiment [1] is 26%; in experiment [4] it was 91% (active). Further, the figures for the inhibition in experiment [2] and in experiment [3] were 100% (active) and 6%, respectively. The result in experiment [5], in experiment [6], in experiment [7] and in experiment [8] was inactive.

Consider `CN1CCN(CC(=O)Nc2cccc(-c3cccc(-c4nc5ccccc5[nH]4)c3)c2)CC1`, for which the growth inhibition in experiment [1] was 27%; in experiment [4], 90% (active). For the same compound, the inhibition was 11% in experiment [2] and 3% in experiment [3]. Further, the result in experiment [5], in experiment [6], in experiment [7] and in experiment [8] was inactive.

In the case of `NC(N)=Nc1nc(-c2cccc(NC(=O)NCc3cccc4ccccc34)c2)cs1`, the growth inhibition in experiment [1] was 32%; in experiment [4], 101% (active). The inhibition in experiment [2] was 14%; in experiment [3] it was 5%. In addition, the outcome in experiment [5], in experiment [6], in experiment [7] and in experiment [8] was inactive.

As for `CN1CCN(CC(=O)Nc2cccc(-c3ccc(-c4nc5ccc(C(F)(F)F)cc5[nH]4)s3)c2)CC1`, the growth inhibition in experiment [1] is 95% (active); in experiment [4], 102% (active). Also, the inhibition is 36% in experiment [2] and 1% in experiment [3]. In addition, the result in experiment [5], in experiment [6], in experiment [7] and in experiment [8] was inactive.

For `Cc1[nH]c(C)c(-c2ccc(Br)cc2)c(=O)c1Cl`, the results for the growth inhibition in experiment [1] and in experiment [4] were 77% (active) and 94% (active), respectively. Also, the inhibition is 22% in experiment [2] and -2% in experiment [3]. For the same compound, the result in experiment [5], in experiment [6], in experiment [7] and in experiment [8] was inactive.

Regarding `Cc1ccc(Nc2nccc(NCC(O)c3ccc(C(F)(F)F)cc3)n2)cc1` (stereo not given), the growth inhibition in experiment [1] and in experiment [4] was 100% (active) each time. The inhibition in experiment [2] was 53% (active); in experiment [3], -7%. Further, the result in experiment [5], in experiment [6], in experiment [7] and in experiment [8] was inactive.

On to `O=C(Nc1ccc(C(F)(F)F)cc1)NC1CCN(c2ccnc3ccccc23)CC1`, for which the growth inhibition in experiment [1] is 62% (active); in experiment [4], 103% (active). For the same compound, the inhibition in experiment [2] was 46%; in experiment [3] it was -2%. In addition, the result in experiment [5], in experiment [6], in experiment [7] and in experiment [8] was inactive.

On to `Cc1ccc2nc(C)cc(NN=Cc3ccc(Cl)cc3)c2c1`, for which the values for the growth inhibition in experiment [1] and in experiment [4] were 35% and 102% (active), respectively. For the same compound, the inhibition in experiment [2] is -9%; in experiment [3] it was 6%. Moreover, the outcome in experiment [5], in experiment [6], in experiment [7] and in experiment [8] was inactive.

As to `COC(=O)c1cccc(CNCc2ccc(-c3cccc(-c4nc5ccc(C(F)(F)F)cc5[nH]4)c3)cc2)c1`, the results for the growth inhibition in experiment [1] and in experiment [4] were 97% (active) and 102% (active), respectively. The values for the inhibition in experiment [2] and in experiment [3] were 5% and 6%, respectively. In addition, the outcome in experiment [5], in experiment [6], in experiment [7] and in experiment [8] was inactive.

`CON(CCCN(C)C)C(=N)N`: the figures for the growth inhibition in experiment [1] and in experiment [4] were -4% and 92% (active), respectively. Further, the inhibition is 3% in experiment [2] and 1% in experiment [3]. Also, the result in experiment [5], in experiment [6], in experiment [7] and in experiment [8] was inactive.

For the compound `C(=C(c1cccs1)c1cccs1)c1ccc(CNC2CCN(Cc3ccccc3)CC2)cc1`, the growth inhibition in experiment [1] is 21%; in experiment [4], 98% (active). The inhibition in experiment [2] was 40%; in experiment [3], 4%. In addition, the outcome in experiment [5], in experiment [6], in experiment [7] and in experiment [8] was inactive.

As for `CCCNCc1ccc(-c2ccc(CN(CCOC)C(=O)c3ccco3)cc2)nc1`, the figures for the growth inhibition in experiment [1] and in experiment [4] were 21% and 91% (active), respectively. Also, the inhibition in experiment [2] was 1%; in experiment [3], -7%. In addition, the outcome in experiment [5], in experiment [6], in experiment [7] and in experiment [8] was inactive.

On to `COc1cc2nc(N3CCC(CNC(=O)c4cc5ccccc5s4)CC3)nc(N)c2cc1OC`, for which the growth inhibition in experiment [1] and in experiment [4] was 101% (active) in each case. The inhibition is 8% in experiment [2] and 2% in experiment [3]. Also, the result in experiment [5], in experiment [6], in experiment [7] and in experiment [8] was inactive.

In the case of `Cc1nnc2c(NC(=O)NC3CCCC3)cc3cc(-c4ccc(CN5CCCCC5)cc4)ccc3n12`, the results for the growth inhibition in experiment [1] and in experiment [4] were 93% (active) and 99% (active), respectively. In addition, the inhibition in experiment [2] was 100% (active); in experiment [3] it was -3%. For the same compound, the result in experiment [5], in experiment [6], in experiment [7] and in experiment [8] was inactive.

In the case of `Fc1c(CNCC2CCN(CC3CCCCC3)CC2)cccc1C(F)(F)F`, the values for the growth inhibition in experiment [1] and in experiment [4] were 7% and 93% (active), respectively. For the same compound, the results for the inhibition in experiment [2] and in experiment [3] were 35% and 3%, respectively. The outcome in experiment [5], in experiment [6], in experiment [7] and in experiment [8] was inactive.

As to `NC(=NCc1ccccc1)Nc1nc(-c2ccc(OCCCn3ccnc3)cc2)cs1`, the growth inhibition in experiment [1] was 55% (active); in experiment [4], 100% (active). Moreover, the values for the inhibition in experiment [2] and in experiment [3] were 10% and 2%, respectively. Further, the result in experiment [5], in experiment [6], in experiment [7] and in experiment [8] was inactive.

With `Cc1cc(NC(=O)Nc2cccc(C#N)c2)c2ccccc2n1`, the results for the growth inhibition in experiment [1] and in experiment [4] were 82% (active) and 100% (active), respectively. Further, the results for the inhibition in experiment [2] and in experiment [3] were 17% and -1%, respectively. For the same compound, the outcome in experiment [5], in experiment [6], in experiment [7] and in experiment [8] was inactive.
